Laboratory results from PubChem BioAssay AID540333 (Southern Research Specialized Biocontainment Screening …, 2011).
The campaign covered roughly 10,000 compounds. About 320 (3.2%) were called active. The full list was thinned out, with actives kept by preference. A number with no mark means an inactive call. No stated cut-off is given here; in the data, active means CPE inhibition mostly above about 9.1% (no sharp cut-off); inactive means mostly below about 7.2%.

test: antivirals protecting cells from dengue CPE – CPE readout, HTS (AID 540333); details: Dengue virus CPE inhibition in host cells, at 20 µM; stronger effect = higher value

Row | Structure (SMILES) | CPE inhibition
1 | COc1ccc(CCC(=O)OCC(=O)Nc2ccc(C)c(S(=O)(=O)N(C)C)c2)cc1 | 0.745%
2 | Cc1ccc(S(=O)(=O)c2nnn3c2nc(Nc2cccc(C)c2)c2ccccc23)cc1 | inactive
3 | CCOC(=O)c1c(NC(=O)C2(C)Cc3ccccc3C(=O)O2)sc2c1CCCC2 (stereo not given) | 4.8%
4 | CCn1nc(C(=O)Nc2nc3ccccc3[nH]2)c2ccccc2c1=O | 0.06%
5 | Cc1cccc(NC(=S)N/N=C2/CCCCc3ccccc32)c1 | 11.6% (active)
6 | Cc1ccc(-c2csc(NC(=S)NC(=O)c3cc4ccccc4o3)n2)cc1 | 1.54%
7 | O=C(Nc1ccc(F)cc1)c1ccccc1Oc1ccc(C(F)(F)F)cc1[N+](=O)[O-] | 9.71%
8 | O=C(NNC(=S)NCc1ccccc1)c1ccc(OC(F)F)cc1 | 0.96%
9 | COc1ccccc1NC(=O)c1ccc(NS(=O)(=O)c2ccc(F)c(Cl)c2)cc1 | inactive
10 | C/C(=N\Nc1ccccn1)c1ccc(S(=O)(=O)NCc2ccco2)cc1 | inactive
11 | COc1ccc(CCNC(=O)CC2SC(=NCCc3ccccc3)NC2=O)cc1 (stereo not given) | inactive
12 | CCOC(=O)/C=C/C(=O)OCC(=O)NC(c1ccccc1)c1ccccc1 | 0.285%
13 | Oc1c(C=C2N=c3ccccc3=N2)sc(=S)n1C1CCCC1 | 0.885%
14 | CN(/N=C/c1cc([N+](=O)[O-])ccc1O)c1ccccc1 | 1.04%
15 | CCOC(=O)c1ccc(-c2ccc(/C=N/NC(=O)CN(c3ccccc3Cl)S(C)(=O)=O)o2)cc1 | 12.9% (active)
16 | COc1ccc2c(c1)C(=O)N1[C@H]3c4cc(C)ccc4OC[C@@H]3[C@H](c3ccccc3)[C@]1(C)C(=O)N2 | 14.5% (active)
17 | O=C(NCc1ccco1)c1ccc(Cl)c(S(=O)(=O)N2CCc3ccccc32)c1 | 1.37%
18 | COc1ccc(Nc2nc(-c3cccc([N+](=O)[O-])c3)nc3ccccc23)c(OC)c1 | 0.465%
19 | CCCCCCCNC(=O)C1(CC2CC(c3ccc(Cl)cc3)=NO2)CCN(C(=O)C2(C)CC2)CC1 (stereo not given) | 1.24%
20 | Fc1ccc2nc(Nc3nc4cc5c(cc4s3)OCCO5)sc2c1 | 9.35% (active)
21 | COc1ccc(NC(=O)COC(=O)CNS(=O)(=O)c2ccc(F)c(F)c2F)cc1OC | inactive
22 | COc1cccc(NC(=O)CCC(=O)Nc2cccc(OC)c2)c1 | 0.18%
23 | COc1ccc(NC(=O)CCC(=O)OCc2ccc(Br)cc2)cc1 | 0.265%
24 | COc1ccccc1NS(=O)(=O)c1cccc(C(=O)N/N=C/c2ccc3c(c2)OCCO3)c1 | inactive
25 | CCOc1ccc(N2C(=O)S/C(=C\c3cccn3C)C2=O)cc1 | inactive
